Results as given in ChEMBL document CHEMBL3988442, “University of Dundee, Small-Polar-MMV Screening Library” (2021).
For some of these results: Measured potencies and affinities stand elsewhere.

Experiments:
Parameters in all cases: scale not given: direction of the effect not stated beside the values
[1] = target: Protein translocase subunit SecA (Escherichia coli (strain K12)) (UniProt P10408); test: Assay to Identify E. coli SecA ATPase Inhibitors; assay type: functional; settings: 30 µM
[2] = target: T1, Ubiquitin-activating enzyme e1, putative (Leishmania donovani (strain BPK282A1)) (UniProt E9BSI1); test: Leishmania donovani Ubiquitin Activating Enzyme (LdE1); assay type: functional; settings: 30 µM
T1 sequence (whole entry): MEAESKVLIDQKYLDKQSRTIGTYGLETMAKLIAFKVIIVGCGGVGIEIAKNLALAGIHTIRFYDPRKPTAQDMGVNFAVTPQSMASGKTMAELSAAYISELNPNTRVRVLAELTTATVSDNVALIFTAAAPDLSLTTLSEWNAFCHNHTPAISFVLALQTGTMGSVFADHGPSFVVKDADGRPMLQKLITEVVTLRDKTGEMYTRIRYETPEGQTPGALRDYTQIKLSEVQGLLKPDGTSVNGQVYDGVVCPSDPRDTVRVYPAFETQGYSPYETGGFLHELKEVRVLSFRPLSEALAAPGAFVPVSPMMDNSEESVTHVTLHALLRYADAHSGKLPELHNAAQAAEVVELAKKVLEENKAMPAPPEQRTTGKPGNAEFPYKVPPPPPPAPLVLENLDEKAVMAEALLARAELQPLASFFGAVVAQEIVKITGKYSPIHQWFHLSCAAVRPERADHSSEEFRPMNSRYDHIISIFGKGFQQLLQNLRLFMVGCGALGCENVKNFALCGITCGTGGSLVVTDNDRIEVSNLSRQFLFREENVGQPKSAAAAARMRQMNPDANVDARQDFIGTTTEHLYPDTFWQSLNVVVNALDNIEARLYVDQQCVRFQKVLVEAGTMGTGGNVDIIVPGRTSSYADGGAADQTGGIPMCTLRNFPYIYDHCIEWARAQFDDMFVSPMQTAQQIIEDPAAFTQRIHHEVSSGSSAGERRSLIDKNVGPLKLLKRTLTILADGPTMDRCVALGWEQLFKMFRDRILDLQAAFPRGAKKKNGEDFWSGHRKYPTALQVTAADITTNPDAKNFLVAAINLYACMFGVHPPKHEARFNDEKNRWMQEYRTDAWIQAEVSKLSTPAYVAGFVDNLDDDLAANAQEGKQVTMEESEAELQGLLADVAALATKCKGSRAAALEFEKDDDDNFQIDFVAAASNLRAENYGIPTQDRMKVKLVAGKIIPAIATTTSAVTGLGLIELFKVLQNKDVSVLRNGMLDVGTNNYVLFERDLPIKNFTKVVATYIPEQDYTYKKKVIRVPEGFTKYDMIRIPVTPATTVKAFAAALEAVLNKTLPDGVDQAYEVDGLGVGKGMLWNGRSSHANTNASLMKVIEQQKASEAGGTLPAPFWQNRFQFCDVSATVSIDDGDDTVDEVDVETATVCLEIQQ

[3] = target: AMP-activated protein kinase, AMPK (Homo sapiens) (UniProt P54646+O43741+P54619+Q9UGJ0+Q9Y478+Q13131+Q9UGI9); test: AMP-dependent Kinase enzyme assay. An in vitro enzyme assay that detects ADP turnover that is directly proportional to AMPK activity. This uses naive AMPK that is activated during the assay with MK-8722; assay type: functional; settings: 30 µM
[4] = target: Sialic acid-binding Ig-like lectin 9 (Homo sapiens) (UniProt Q9Y336); test: Hs-Siglec9 ALPHAscreen SOP 20170721; settings: 10 µM
Sequence of Sialic acid-binding Ig-like lectin 9 (Homo sapiens) (Q9Y336 whole entry): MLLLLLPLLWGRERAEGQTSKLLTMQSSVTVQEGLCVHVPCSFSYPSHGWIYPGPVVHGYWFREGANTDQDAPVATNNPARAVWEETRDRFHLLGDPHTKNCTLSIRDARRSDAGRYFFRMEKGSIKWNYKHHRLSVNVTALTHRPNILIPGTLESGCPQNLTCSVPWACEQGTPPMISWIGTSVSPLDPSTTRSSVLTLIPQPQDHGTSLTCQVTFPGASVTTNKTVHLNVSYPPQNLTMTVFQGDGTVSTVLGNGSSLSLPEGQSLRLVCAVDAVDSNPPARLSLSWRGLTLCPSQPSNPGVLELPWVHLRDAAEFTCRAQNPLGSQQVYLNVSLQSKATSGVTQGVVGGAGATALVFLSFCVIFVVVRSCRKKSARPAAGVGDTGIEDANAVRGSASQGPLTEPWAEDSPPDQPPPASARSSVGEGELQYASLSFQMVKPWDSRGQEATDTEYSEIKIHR

Trypanosoma cruzi = test: Trypanosoma cruzi phosphomannomutase and mannose-1-phosphate guanylyltransferase assay; assay type: functional; settings: 10 µM
[5] = target: T2, Arginase-2, mitochondrial (Homo sapiens) (UniProt P78540); test: in vitro enzyme assay to detect the production of urea directly proportional to the activity of Arginase II; assay type: functional; settings: 33.3 µM; also: in the data most compounds retested in dose-response had high values
T2 sequence (whole entry): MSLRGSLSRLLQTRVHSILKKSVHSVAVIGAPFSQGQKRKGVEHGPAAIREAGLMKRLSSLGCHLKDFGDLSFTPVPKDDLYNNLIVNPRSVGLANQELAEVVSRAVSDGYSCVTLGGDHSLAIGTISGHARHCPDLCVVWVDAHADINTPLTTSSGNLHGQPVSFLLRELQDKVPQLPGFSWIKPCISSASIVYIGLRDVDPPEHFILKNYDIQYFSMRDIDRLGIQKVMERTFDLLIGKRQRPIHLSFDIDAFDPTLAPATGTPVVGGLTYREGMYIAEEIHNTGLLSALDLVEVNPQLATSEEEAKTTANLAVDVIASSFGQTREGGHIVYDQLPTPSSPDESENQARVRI

[6] = target: T3, Proteasome subunit beta (Trypanosoma cruzi) (UniProt O96673); test: Trypanosoma cruzi proteasome chymotrypsin-like activity (TcProtChymo) assay.; also: in the data most compounds retested in dose-response had high values; assay type: functional; settings: 9.37 µM
T3 sequence (whole entry): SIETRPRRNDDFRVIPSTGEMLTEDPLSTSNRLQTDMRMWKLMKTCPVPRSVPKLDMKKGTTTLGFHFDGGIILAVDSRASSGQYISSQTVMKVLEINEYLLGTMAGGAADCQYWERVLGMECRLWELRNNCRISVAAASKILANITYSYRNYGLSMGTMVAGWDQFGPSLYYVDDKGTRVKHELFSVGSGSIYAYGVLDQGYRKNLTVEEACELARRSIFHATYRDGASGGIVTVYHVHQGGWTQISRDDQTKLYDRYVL

Homo sapiens = species on record: Homo sapiens; test: To identify inhibition of the IFN signalling (Jak-Stat) pathway via expression of an eGFP reporter gene under the control of an IFN-stimulated response element (ISRE) containing MxA promoter.; assay type: functional; settings: 30 µM
[7] = target: T4, Tyrosyl-tRNA synthetase, putative (Trypanosoma cruzi (strain CL Brener)) (UniProt Q4DSP6); test: Trypanosoma cruzi tyrosyl tRNA synthetase (TcYRS) _High Tyrosine SOP; assay type: functional; settings: 30 µM; also: in the data most compounds retested in dose-response had high values
T4 sequence (whole entry): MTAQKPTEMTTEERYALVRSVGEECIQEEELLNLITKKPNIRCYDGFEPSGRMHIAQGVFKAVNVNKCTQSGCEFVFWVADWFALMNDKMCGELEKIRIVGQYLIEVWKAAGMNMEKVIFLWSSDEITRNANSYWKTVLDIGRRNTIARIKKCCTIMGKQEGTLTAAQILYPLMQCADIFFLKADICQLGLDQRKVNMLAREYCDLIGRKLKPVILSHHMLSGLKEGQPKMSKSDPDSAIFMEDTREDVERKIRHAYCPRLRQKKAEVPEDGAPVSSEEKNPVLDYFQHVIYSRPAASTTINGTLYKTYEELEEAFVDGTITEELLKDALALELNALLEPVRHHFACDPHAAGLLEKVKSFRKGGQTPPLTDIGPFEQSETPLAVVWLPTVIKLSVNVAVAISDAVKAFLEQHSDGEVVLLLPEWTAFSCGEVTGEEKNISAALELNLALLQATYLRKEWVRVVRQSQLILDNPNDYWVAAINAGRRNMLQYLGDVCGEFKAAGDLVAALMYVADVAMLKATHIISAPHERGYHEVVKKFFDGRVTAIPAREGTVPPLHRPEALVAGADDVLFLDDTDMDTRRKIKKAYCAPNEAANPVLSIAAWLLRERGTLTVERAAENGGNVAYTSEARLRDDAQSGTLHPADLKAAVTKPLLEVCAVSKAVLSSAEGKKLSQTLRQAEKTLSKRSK

[8] = target: T4, Tyrosyl-tRNA synthetase, putative (Trypanosoma cruzi (strain CL Brener)); test: Trypanosoma cruzi tyrosyl tRNA synthetase (TcYRS) SOP; assay type: functional; settings: 30 µM
[9] = target: Chromo domain-containing protein 1 (Saccharomyces cerevisiae (strain ATCC 204508 / S288c) (Baker's yeast)) (UniProt P32657); test: ScCHD-1 Enzyme Inhibition Assay; assay type: functional; settings: 30 µM; also: in the data most compounds retested in dose-response had high values
Sequence of Chromo domain-containing protein 1 (Saccharomyces cerevisiae (strain ATCC 204508 / S288c) (Baker's yeast)) (P32657 whole entry, the tested form may be a part): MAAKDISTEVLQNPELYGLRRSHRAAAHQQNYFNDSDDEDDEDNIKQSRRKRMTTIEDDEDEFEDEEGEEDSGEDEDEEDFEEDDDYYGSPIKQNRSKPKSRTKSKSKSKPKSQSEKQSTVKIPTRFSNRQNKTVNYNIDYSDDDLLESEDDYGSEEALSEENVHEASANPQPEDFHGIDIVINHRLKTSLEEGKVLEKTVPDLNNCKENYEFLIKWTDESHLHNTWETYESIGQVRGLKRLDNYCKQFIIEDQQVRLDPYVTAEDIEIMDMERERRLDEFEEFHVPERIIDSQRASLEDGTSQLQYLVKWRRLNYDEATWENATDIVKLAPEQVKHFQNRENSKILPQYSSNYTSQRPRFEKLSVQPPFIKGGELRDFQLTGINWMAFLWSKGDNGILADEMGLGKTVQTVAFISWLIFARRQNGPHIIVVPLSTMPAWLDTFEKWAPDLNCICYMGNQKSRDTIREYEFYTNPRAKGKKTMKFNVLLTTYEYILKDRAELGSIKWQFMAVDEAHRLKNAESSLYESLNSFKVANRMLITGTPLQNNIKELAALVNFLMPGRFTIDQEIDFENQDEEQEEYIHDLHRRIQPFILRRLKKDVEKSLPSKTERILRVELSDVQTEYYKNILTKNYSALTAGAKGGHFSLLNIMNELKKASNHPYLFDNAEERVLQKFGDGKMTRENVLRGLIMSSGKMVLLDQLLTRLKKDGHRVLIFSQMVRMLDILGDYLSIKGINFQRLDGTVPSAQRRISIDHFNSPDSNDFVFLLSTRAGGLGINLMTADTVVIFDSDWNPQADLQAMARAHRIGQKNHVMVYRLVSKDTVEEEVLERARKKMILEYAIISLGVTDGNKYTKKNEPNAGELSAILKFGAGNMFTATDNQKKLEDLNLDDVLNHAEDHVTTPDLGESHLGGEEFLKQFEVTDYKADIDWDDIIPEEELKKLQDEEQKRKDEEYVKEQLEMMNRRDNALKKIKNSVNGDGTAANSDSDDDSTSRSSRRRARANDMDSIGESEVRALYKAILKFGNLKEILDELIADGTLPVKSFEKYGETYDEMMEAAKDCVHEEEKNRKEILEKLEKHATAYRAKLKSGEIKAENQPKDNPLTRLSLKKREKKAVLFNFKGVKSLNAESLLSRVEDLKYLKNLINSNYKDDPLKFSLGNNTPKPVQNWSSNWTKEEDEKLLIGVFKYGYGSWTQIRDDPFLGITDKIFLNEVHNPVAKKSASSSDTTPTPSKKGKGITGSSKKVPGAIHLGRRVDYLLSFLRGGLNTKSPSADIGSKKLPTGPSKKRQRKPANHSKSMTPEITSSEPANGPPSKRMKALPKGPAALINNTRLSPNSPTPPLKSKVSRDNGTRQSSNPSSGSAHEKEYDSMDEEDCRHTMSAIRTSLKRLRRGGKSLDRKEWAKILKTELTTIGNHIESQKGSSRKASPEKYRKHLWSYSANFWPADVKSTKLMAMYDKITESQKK

Sequence of Protein translocase subunit SecA (Escherichia coli (strain K12)) (P10408 whole entry): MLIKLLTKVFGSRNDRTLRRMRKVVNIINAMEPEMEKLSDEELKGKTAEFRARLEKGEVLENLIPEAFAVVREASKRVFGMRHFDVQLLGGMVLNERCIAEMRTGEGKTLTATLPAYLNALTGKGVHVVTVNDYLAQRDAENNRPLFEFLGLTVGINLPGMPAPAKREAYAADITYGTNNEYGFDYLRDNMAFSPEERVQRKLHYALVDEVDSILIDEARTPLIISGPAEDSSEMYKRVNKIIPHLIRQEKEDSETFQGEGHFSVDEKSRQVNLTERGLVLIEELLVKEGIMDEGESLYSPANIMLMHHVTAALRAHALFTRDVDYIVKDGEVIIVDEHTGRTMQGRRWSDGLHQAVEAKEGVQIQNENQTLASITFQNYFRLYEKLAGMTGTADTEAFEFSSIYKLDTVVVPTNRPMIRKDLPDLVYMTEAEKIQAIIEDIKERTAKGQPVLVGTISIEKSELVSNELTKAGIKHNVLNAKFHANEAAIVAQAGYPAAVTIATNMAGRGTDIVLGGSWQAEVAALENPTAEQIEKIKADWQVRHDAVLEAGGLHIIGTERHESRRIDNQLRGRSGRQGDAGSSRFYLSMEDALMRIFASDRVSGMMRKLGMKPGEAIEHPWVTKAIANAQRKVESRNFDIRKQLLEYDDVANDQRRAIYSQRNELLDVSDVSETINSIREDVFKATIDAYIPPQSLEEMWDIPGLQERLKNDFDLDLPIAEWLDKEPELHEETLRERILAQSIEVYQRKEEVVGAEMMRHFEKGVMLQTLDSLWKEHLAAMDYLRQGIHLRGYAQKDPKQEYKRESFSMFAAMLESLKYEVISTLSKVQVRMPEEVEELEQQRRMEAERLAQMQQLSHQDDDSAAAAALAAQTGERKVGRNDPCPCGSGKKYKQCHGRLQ

Row | SMILES | Percent Effect [1] [%] | Percent Effect [2] [%] | Percent Effect [3] [%] | Percent Effect [4] [%] | Percent Effect (Trypanosoma cruzi) [%] | Percent Effect [5] [%] | Percent Effect [6] [%] | Percent Effect (Homo sapiens) [%] | Percent Effect [7] [%] | Percent Effect [8] [%] | Percent Effect [9] [%]
1 | CC(C)CCNC(=O)c1sccc1N(C)S(=O)(=O)c1ccccc1 | -0.473 | 23.7 | -3.53 | -18.2 | -0.0974 | -3.55 | 10.3 | 23.3 | -3.19 | 5.2 | -3.5
2 | CC1CCN(S(=O)(=O)NCCCn2cncn2)CC1 | -3.76 | 6.33 | 3.29 | 1.98 | 1.33 | 5.38 | 5.49 | 23.8 | 5.21 | 12.7 | -7.93
3 | Cc1ccc(C#N)c(N2CCC(c3nccn3CCN(C)C)CC2)n1 | -4.49 | 2.67 | 1.54 | 4.68 | -3.6 | -2.08 | 11.7 | 12.9 | 7.1 | 11.1 | -8.91
4 | O=C1CN(Cc2nnc(-c3ccc(Br)cc3)o2)CCN1 | 0.69 | 18.1 | -9.97 | 2.35 | 2.04 | -1.77 | 15.6 | 11.5 | 2.1 | 2.56 | -3.39
5 | Cc1cnc2c(S(=O)(=O)NCC3CCN(C4CC4)C3)cccc2c1 (stereo not given) | -4.76 | -2.63 | -3.93 | -5.34 | 5.32 | -3.6 | -7.53 | -27.5 | 11.3 | 6.17 | 6.25
6 | O=C(O)[C@]12CCCN(Cc3ccccc3)C[C@H]1CN(c1ncccn1)C2 | -4.2 | 5.33 | 7.47 | -4.2 | 0.386 | -39.2 | 9.91 | -24.8 | 4.17 | 12.5 | -8.27
7 | CC(NC(=O)N1CCC(n2cncn2)CC1)c1ccc(F)cc1F (stereo not given) | -3.51 | 12.7 | -2.69 | 7.75 | -0.0944 | -1.14 | 8.6 | 8.31 | 5.42 | 13.9 | -5.72
8 | O=C(CN(Cc1ccccc1)CC1CCOCC1)NC(=O)NC1CC1 | -9.18 | 0 | 0.0982 | -1.54 | -4.96 | -4.39 | 3 | -3.5 | 1.04 | -3.7 | 1.29
9 | COc1ccccc1OCC(=O)NS(=O)(=O)c1cc(F)ccc1F | -2.96 | -2.7 | 1.01 | 2.58 | -5.99 | 0 | 0.345 | 0.0392 | 0.529 | 4.88 | -1.41
10 | COc1cccc(N2CCN(C(=O)C(O)c3cccc(Cl)c3)CC2=O)c1 (stereo not given) | 0.76 | 10.8 | -5.94 | -2.7 | -3.48 | -1.91 | 11.2 | 22.3 | 4.76 | 0 | -1.09
11 | Cc1cccc(CN2C(=O)CC[C@@H]3[C@H]2CCN3Cc2ccc(C)s2)n1 | -2.54 | 2.67 | 9.98 | 2.33 | -1.57 | 0.233 | 9.43 | 6.8 | -1.06 | -3.85 | 2.14
12 | CC(Cn1ccnc1)NC(=O)NCCc1ccccn1 (stereo not given) | -1.01 | 21.1 | -0.947 | -4.27 | 1.69 | -2.3 | 21.2 | 6.74 | 5.39 | 21.9 | -8.97
13 | c1coc(-c2nnc(CN3CCOC(Cn4cccn4)C3)o2)c1 (stereo not given) | -5.27 | 7.59 | -2.15 | 1.36 | 6.89 | 0.76 | 11.6 | 8.37 | 5.42 | 13.9 | -6.49
14 | CC(C)Oc1ncccc1CNC(=O)N1CCC(C(N)=O)C1 (stereo not given) | -6.99 | 5.26 | -1.63 | 3.84 | -4.51 | 2.68 | 2 | 23.8 | 1.47 | 7.32 | -0.235
15 | COCC1CN(Cc2cc(C)on2)Cc2cn(C)nc21 (stereo not given) | -1.68 | 8 | 1.48 | 12.2 | -0.965 | -24.2 | 9.06 | -11 | 6.25 | 10 | -4.54
16 | COc1ccccc1CC(=O)N1CCC(NCc2cc[nH]c2)CC1 | -0.99 | 18.9 | -7.09 | -3.31 | 4.92 | 5.36 | 16.3 | 5.88 | 11.9 | 23.2 | -7.56
17 | Cc1cnn(CCNCc2nc(-c3ccccc3Cl)no2)c1 | -4.16 | 10.5 | 0.118 | -5.56 | 9.77 | -4.98 | 16.5 | 12.2 | 5.39 | 17.1 | -13.7
18 | CN(C)c1cc2c(nn1)CCN(C(=O)C1CCc3ccccc31)C2 (stereo not given) | -6.92 | 5.06 | -21.4 | 3.81 | -0.283 | 0.38 | -1.06 | 15.8 | -5.42 | -8.86 | -2.71
19 | CCOc1ncccc1C(=O)N(C)Cc1ncc(C)c(OC)c1C | -0.0989 | 13 | 5.97 | -3.9 | -3.23 | 6.95 | 12.5 | 27.5 | 5.71 | 18.8 | -14.4
20 | Cc1csc(NC(=O)CN(C)CC2CCCN2c2cccnn2)n1 (stereo not given) | -4.27 | 0 | -8.12 | 2.96 | -6.05 | 5.42 | 15.5 | 9.4 | 11.9 | 8.54 | -4.21
